Our source for the growth values is PubChem BioAssay (NCI).

The panel holds about 83,000 compounds, 20% with a hit somewhere; the sample as a whole holds those more often.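 Cell lines were cultured in 96-well plates, exposed to a single compound concentration, and assessed for percent growth 48 hours later.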 Values without a mark were called inactive. Calls of active or inactive are those of the source. How the source made its calls: active means growth percent below 10; inactive means the rest.

Test systems include K-562 leukemia; MALME-3M melanoma; MDA-MB-231 breast; RXF 393 renal; SF-268 CNS; SF-295 CNS; SF-539 CNS; UACC-257 melanoma; M14 melanoma; HCT-15 colon.
Common to all, as to assay: NCI-60 one-dose screen, 48 h (100 = growth as untreated, 0 = no growth, -100 = all killed)
What all share (conditions): 10 µM

As for `CC/C(=C(/c1ccc(OCCN(C)C)cc1)c1ccc(OC(=O)CCCCCCCCC(=O)c2c(C)[nH]c(/C=C3\N=C(c4ccc[nH]4)C=C3OC)c2C)cc1)c1ccccc1`, the growth is 33.5% in the assay on K-562 leukemia; 68.1% with MALME-3M melanoma; 11.2% in the assay with MDA-MB-231 breast; 69.1% with RXF 393 renal; 71.7% in the assay with SF-268 CNS; 89% in the assay on SF-295 CNS. Also, the growth with SF-539 CNS was 83.4%; in the assay on UACC-257 melanoma, 90.5%; with M14 melanoma, 38.6%; in the assay with HCT-15 colon it was 58%.
`COc1cc(-c2nc(Nc3nc4ccccc4s3)[nH]c(=O)c2C#N)cc(OC)c1O`: the growth is 100% in the assay with K-562 leukemia; 118% in the assay with MALME-3M melanoma; 106% with MDA-MB-231 breast; 105% in the assay on RXF 393 renal; 123% in the assay on SF-268 CNS; 116% in the assay with SF-295 CNS. Also, the growth is 108% with SF-539 CNS, 102% in the assay on UACC-257 melanoma, 96.3% in the assay with M14 melanoma and 107% in the assay on HCT-15 colon.
As to `Nc1c(C(=O)Nc2ccccc2)sc2nc3c(cc12)CCCC3`, the growth in the assay with K-562 leukemia is 13.6%; in the assay on MALME-3M melanoma, 52%; in the assay with MDA-MB-231 breast, 56%; in the assay with RXF 393 renal, -24.3% (active); in the assay with SF-268 CNS, 54.7%; in the assay on SF-295 CNS, 5.09% (active). Moreover, the growth with SF-539 CNS was -3.86% (active); in the assay with UACC-257 melanoma it was 59.2%; in the assay on M14 melanoma, 22.7%; in the assay on HCT-15 colon it was 24.8%.
As for `CN(C)N=Nc1nn(C(=O)Nc2ccc(Cc3ccccc3)cc2)c2ccccc12`, the growth is 18.4% in the assay on K-562 leukemia; 53.8% in the assay with MALME-3M melanoma; 58.2% in the assay with MDA-MB-231 breast; 94.8% with RXF 393 renal; 63.5% with SF-268 CNS; 9.64% (active) with SF-295 CNS. The growth in the assay with SF-539 CNS was 4.93% (active); in the assay on UACC-257 melanoma it was 29.3%; in the assay on M14 melanoma, 20.4%; in the assay on HCT-15 colon, 36.2%.
Regarding `CC(C)C[C@H](NC(=O)[C@H](Cc1cccc2ccccc12)NS(=O)(=O)c1cccc2cccnc12)B(O)O`, the growth in the assay with K-562 leukemia was -17.7% (active); with MALME-3M melanoma it was -76.9% (active); with MDA-MB-231 breast, -4.94% (active); in the assay on RXF 393 renal, 15.9%; with SF-268 CNS, 0.092% (active); in the assay with SF-295 CNS, -70.5% (active). The growth with SF-539 CNS is -34.1% (active); in the assay with UACC-257 melanoma it was 15.4%; with M14 melanoma, -47.4% (active); with HCT-15 colon, -65.8% (active).
Regarding `N#CCCN1C/C(=C/c2ccccc2)C(=O)/C(=C/c2ccccc2)C1`, the growth in the assay with K-562 leukemia was 2.2% (active); in the assay on MALME-3M melanoma, -28.7% (active); with MDA-MB-231 breast, 13.9%; in the assay on RXF 393 renal, 50.3%; with SF-268 CNS it was 24.7%; in the assay with SF-295 CNS, 26.3%. The growth with SF-539 CNS is 76.1%; with UACC-257 melanoma it was 56.2%; in the assay on M14 melanoma, -9.82% (active); in the assay on HCT-15 colon, -56.4% (active).
Turning to `O=C1/C(=C\c2ccccc2)CN(C(=O)c2ccccc2F)C/C1=C\c1ccccc1`, the growth was 0.045% (active) in the assay on K-562 leukemia; -34.5% (active) in the assay with MALME-3M melanoma; 12.7% with MDA-MB-231 breast; -78.2% (active) in the assay on RXF 393 renal; 16.9% in the assay with SF-268 CNS; 6.51% (active) in the assay with SF-295 CNS. Moreover, the growth in the assay with SF-539 CNS was 40.5%; in the assay with UACC-257 melanoma, -10.1% (active); in the assay with M14 melanoma, -59.5% (active); in the assay with HCT-15 colon it was -28.5% (active).
In the case of `CCOCC(=O)C(C#N)c1ccc(Cl)c(Cl)c1` (stereo not given), the growth with K-562 leukemia was 94.6%; in the assay on MALME-3M melanoma it was 106%; with MDA-MB-231 breast, 105%; in the assay with RXF 393 renal, 94.8%; in the assay with SF-268 CNS, 106%; in the assay on SF-295 CNS, 89.3%. Moreover, the growth in the assay with SF-539 CNS was 94.8%; with UACC-257 melanoma, 92%; in the assay with M14 melanoma, 113%; in the assay with HCT-15 colon, 89.9%.
`O=C(c1cccs1)c1ccccc1Cc1ccccc1`: the growth is 98.2% in the assay on K-562 leukemia; 110% with MALME-3M melanoma; 88.6% in the assay with MDA-MB-231 breast; 99.5% in the assay with RXF 393 renal; 115% in the assay with SF-268 CNS; 98.3% with SF-295 CNS. For the same compound, the growth in the assay with SF-539 CNS was 112%; in the assay on UACC-257 melanoma it was 92.8%; in the assay with M14 melanoma it was 118%; in the assay on HCT-15 colon it was 103%.
Turning to `COc1cc(Cl)cc(-c2nn(-c3cccc(NC(=O)c4ccc(Cl)c(Cl)c4)c3)cc2-c2ccncc2)c1`, the growth with K-562 leukemia was 46.3%; in the assay with MALME-3M melanoma, 96.4%; in the assay on MDA-MB-231 breast, 33.9%; in the assay on RXF 393 renal, 59.2%; in the assay with SF-268 CNS, 82.4%; in the assay on SF-295 CNS, 36.1%. The growth in the assay with SF-539 CNS is 74.5%; in the assay with UACC-257 melanoma it was 84.2%; in the assay on M14 melanoma, 68.9%; in the assay with HCT-15 colon it was 57.9%.
With `Cc1cccc2c(NCCN(C)C)c3cccc(C(=O)NCCN(C)C)c3nc12`, the growth is -24.5% (active) in the assay with K-562 leukemia; 7.06% (active) in the assay on MALME-3M melanoma; 5.41% (active) with MDA-MB-231 breast; 8.33% (active) with RXF 393 renal; 11.3% in the assay on SF-268 CNS; 7.5% (active) in the assay on SF-295 CNS. Further, the growth in the assay with SF-539 CNS is 11.6%; with UACC-257 melanoma, -20.6% (active); with M14 melanoma it was 11.7%; in the assay with HCT-15 colon, -46.5% (active).
Regarding `COc1ccc(-c2cc(-c3ccc(N(C)C)cc3)c(C#N)c(N3CCCC3)n2)cc1`, the growth with K-562 leukemia is 69.3%; in the assay on MALME-3M melanoma, 122%; with MDA-MB-231 breast, 64.1%; with RXF 393 renal it was -2.09% (active); with SF-268 CNS, 96.7%; in the assay on SF-295 CNS, 93.8%. For the same compound, the growth with SF-539 CNS is 88.8%; in the assay on UACC-257 melanoma, 88%; in the assay on M14 melanoma it was 73.3%; in the assay with HCT-15 colon, 71.4%.
`Nc1c(C(=O)Nc2cccc(Br)c2)sc2nc3c(cc12)C(O)CCC3` (stereo not given): the growth is 7.52% (active) with K-562 leukemia; 64.3% with MALME-3M melanoma; 44.2% with MDA-MB-231 breast; -22% (active) in the assay with RXF 393 renal; 46.2% in the assay with SF-268 CNS; 33.9% with SF-295 CNS. For the same compound, the growth in the assay on SF-539 CNS was -21.2% (active); in the assay with UACC-257 melanoma, 64.7%; in the assay with M14 melanoma, 12.8%; with HCT-15 colon, 23.5%.
For the compound `Cc1cccc2c1O/C(=C\c1ccc([N+](=O)[O-])o1)C2=O`, the growth was -44.2% (active) in the assay with K-562 leukemia; -32.4% (active) in the assay on MALME-3M melanoma; -47.3% (active) with MDA-MB-231 breast; -80.8% (active) with RXF 393 renal; -39.8% (active) with SF-268 CNS; 31.1% with SF-295 CNS. In addition, the growth was -59.2% (active) with SF-539 CNS, -65% (active) with UACC-257 melanoma, -54.1% (active) in the assay on M14 melanoma and -55.2% (active) in the assay with HCT-15 colon.
